The text below walks through data of PubChem BioAssay (NCATS).

Entries with a potency or affinity are not part of this list. Values without a mark were called inactive. No rule for the calls is given here.
Also: 0% is about no effect.

For the assay the following is noted: Ebola virus entry assay, green fluorescence channel.
As for `CNC[C@H](O)c1cccc(O)c1`, the efficacy was -23.9%.
As for `COc1ccc2c(c1)c(CC(=O)OC/C=C(\C)CC/C=C(\C)CCC=C(C)C)c(C)n2C(=O)c1ccc(Cl)cc1`, the figure is 62.6%; as for `CC(C)=CC1C(C(=O)OCN2C(=O)C3=C(CCCC3)C2=O)C1(C)C` (stereo not drawn), 28%; as for `CN1CCC(O)(c2ccc(F)cc2)C(C(=O)c2ccc(F)cc2)C1` (stereo not drawn), 22.6%.
Turning to `C[n+]1c2cc(N)ccc2cc2ccc(N)cc21` (tested in a mixture with another compound), the efficacy was 129%.
As for `CC(C)[N+](C)(C)CC(O)COc1cccc2ccccc12` (stereo not drawn), the figure is -28.5%; as for `N#C[C@H]1C[C@H]2C[C@@H]2N1C(=O)[C@@H](N)C12CC3CC(CC(O)(C3)C1)C2`, -19.1%.
On to `COC(=O)C(Cl)C(=O)OC`, for which the efficacy was 18.5%.
For the compound `O=C(O)C(S)C(S)C(=O)O` (stereo not drawn), the efficacy is -24.2%.
The same measure for `Cc1c(C(C)C)c(=O)n(-c2ccccc2)n1C`: 14.2%; for `CNCC(O)c1ccc(O)c(O)c1` (stereo not drawn): 44.4%; for `OCCc1ccccc1`: 36.8%.
On to `Cc1ncc(CO)c(C=O)c1O`, for which the efficacy was -24.1%.
As for `O=C1NCC2(CCN(CCc3ccccc3)CC2)O1`, the efficacy is 10.9%.
For `ClCCN1CCCC1`, the efficacy was -44.4%.
`Cc1cc2cc3c(C)cc(=O)oc3c(C)c2o1`: the efficacy is -24.3%.
For the compound `O=C(N/N=C/c1ccc([N+](=O)[O-])o1)c1cc([N+](=O)[O-])cc([N+](=O)[O-])c1O`, the efficacy was -16.9%.
On to `CC(=O)NS(=O)(=O)c1ccc(N)cc1`, for which the efficacy was 10.9%.
